Results published in PubChem BioAssay AID588492 (Sanford-Burnham Center for Chemical Genomics, 2011).
Screen size: about 360,000 compounds; about 2,300 (0.64%) were called active. What follows is part of a selection rich in actives, with near analogues and random picks from the rest. Unmarked numbers belong to inactive results.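 Rule for the calls: active = compounds giving at least 50% protection of heart cells from peroxide-induced death in the single-dose screen, raw or plate-pattern-corrected value; inactive = the rest.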

Assay: cardioprotection against H2O2-induced cell death, primary screen, uHTS, H9c2 cells, ATPLite luminescence (AID 588492);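 note: 0% = DMSO wells with peroxide and 100% = DMSO wells without peroxide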
Conditions: H9c2 cardiomyocytes, H2O2 injury protection, 2 h, at 20 µM, stronger effect = higher value

SMILES | protection from H2O2 cell death
CC(C)c1nnc(NC(=O)C2CC(=O)N(CCc3ccc(F)cc3)C2)s1 (stereo not given) | -4.8%
C/C(=N/Nc1nc(-c2ccccc2)c(CC(=O)O)s1)c1ccccc1 | -8.5%
CCCc1nc2ccccc2c(C(=O)OCc2nnc(-c3cc(OC)c(OC)c(OC)c3)o2)c1CC | 64.8% (active)
COc1cccc(-c2nnc(NC(=O)c3ccc(S(=O)(=O)N(CC(C)C)CC(C)C)cc3)o2)c1 | 56.4% (active)
NC(=O)c1ccsc1NC(=O)COC(=O)Cc1n[nH]c(=O)c2ccccc12 | 78.3% (active)
CC(=O)Nc1cccc(-c2cc(NC=O)c3ncc(-c4ccc(F)c(Cl)c4)n3c2)c1 | 47.5%
COc1cc(N=Cc2c(O)[nH]c3ccccc23)cc(OC)c1OC | 69.8% (active)
COc1ccccc1Nc1ncnc2c1oc1ccccc12 | 7.1%
CC(=O)c1cccc(-c2cnc3c(NC=O)cc(-c4ccc(N(C)C)cc4)cn23)c1 | 34.4%
CN(C)S(=O)(=O)c1ccc(NC(=O)COC(=O)c2n[nH]c3ccccc23)cc1 | -11.7%
Cn1c2c(c(=O)n(C)c1=O)C(c1cccc([N+](=O)[O-])c1)Nc1ccccc1O2 (stereo not given) | 61.2% (active)
O=C(NCC1(N2CCCCC2)CCCCC1)c1cccc(S(=O)(=O)Nc2ccccc2Cl)c1 | 28.2%
COc1ccc(-c2ccc(Nc3ccc(S(=O)(=O)N4CCCC4)cc3)nn2)cc1OC | 58.5% (active)
Cc1ccc(S(=O)(=O)N2CCCC2C(=O)OCc2nc3sc(C)c(C)c3c(=O)[nH]2)cc1 (stereo not given) | 34.2%
Cc1ccc2cc(/C=N/NC(=O)[C@@H]3CCCN3)c(Cl)nc2c1 | 14%
Oc1c(Cl)cc(Cl)cc1/C=N/c1ncn[nH]1 | 26.3%
O=C(OC1CCOC1=O)c1ccc(-c2nc3ccccc3s2)s1 (stereo not given) | -18.2%
COc1ccccc1OCCn1c(SCC(N)=O)nc2ccccc21 | 3.9%
Cc1ccc(OCCOCCOc2ccc(Br)cc2/C=N\NC(=O)c2ccncc2)cc1 | 6.5%
Clc1ccc(C2=CSC3=Nc4cccc5cccc(c45)N23)cc1 | -4.9%
CCOC(=O)[C@H]1CCC[C@@H](NS(=O)(=O)c2ccc(NC(C)=O)cc2)C1 | 3.9%
COc1ccc(S(=O)(=O)N2CCN(CC(=O)NCC3(N4CCOCC4)CCCCC3)CC2)cc1 | 3%
COc1cc(OC)nc(N/N=C(\c2ccccc2)c2ccncc2)n1 | -2.9%
c1ccc(Cc2nn3c(Cn4cnc5ccccc54)nnc3s2)cc1 | -4.9%
O=C(NCCc1ccc(Cl)cc1)c1cccc(N2CCCC2=O)c1 | -1.2%
